Data taken from article PMC4552634, “A New Set of Chemical Starting Points with Plasmodium falciparum Transmission-Blocking Potential for Antimalarial Drug Discovery” (PLoS ONE, 2015).
Hit rate of the full screen: of about 13,000 compounds, about 3,200 (25%) showed an effect of 50% or more. This is one part of the list.

The compounds below were run on P. falciparum stage V gametocytes. Settings: 48 h, 5 µM; inhibitor.
Parameters: BacTiter-Glo ATP luminescence viability of purified stage V gametocytes in 384-well plates, per cent inhibition versus DMSO

Point of comparison: `COc1nc2c(CCN3CCC(NCc4ccc5c(c4)NC(=O)CO5)CC3)c(Cl)cnc2cc1F` [TCMDC-135767], “% Inhibition” value 23.61%. Against it:
- CCCc1cc(Cc2cnc(N)nc2N)cc(OCCCCCC(=O)O)c1OC [TCMDC-137182] — lower, 2.989%
- O=C(NC1CCN(Cc2ccccc2)CC1)c1ccc2c(=O)n(Cc3ccc(Cl)cc3)c(=S)[nH]c2c1 [TCMDC-125694] — lower, 0.6987%
- COCCNCc1cccc(C#Cc2cc3ncnc(Nc4ccc(OCc5cccc(F)c5)c(Cl)c4)c3s2)n1 [TCMDC-138842] — lower, 7.186%
- Fc1ccc(CN2CCN(c3ncnc4cc(-c5ccccc5)sc34)CC2)cc1 [TCMDC-132385] — lower, -47.67%
- CCCc1cc(Cc2cnc(N)nc2N)cc2c1OC(C)C2C (stereo not shown) [TCMDC-138047] — lower, 3.526%
- O=C1COC2(CN1CC1CCN(Cc3ccc(O)c(Cl)c3)C1)c1ccccc1-c1ccccc12 (stereo not shown) [TCMDC-136343] — lower, -1.738%
- NC(N)=NC(=O)Nc1ccc(Cl)c(C(F)(F)F)c1 [TCMDC-137469] — lower, -12.43%
- Cc1ncc(CN2CCC(C(=O)Nc3ccc(-c4nc5ccccc5o4)cc3)CC2)s1 [TCMDC-124675] — lower, 0.01985%
- O=C(Nc1cccc(CN2CCCN(Cc3cccc(O)c3)CC2)c1)c1ccc2ccccc2c1 [TCMDC-141855] — lower, 21.81%
- Cc1nccc2c(NC(=O)N[C@@H]3CCN(c4ncc(C(F)(F)F)cc4Br)C3)cccc12 [TCMDC-141942] — lower, 13.41%
- Cc1nc2ccc3ccc(CNc4ccc(C(=O)N[C@@H](CCC(=O)O)C(=O)O)c(F)c4)cc3c2c(=O)[nH]1 [TCMDC-138112] — lower, -4.938%
- Cc1ccc2ccncc2c1N [TCMDC-138025] — lower, -56.11%
- CN(Cc1ccc(-c2ccc(C(F)(F)F)cc2)cc1)C(=O)Cn1c(CCc2cccc(F)c2F)nc(=O)c2ccc(N3CCN(CCN4CCCCC4)CC3)nc21 [TCMDC-136511] — higher, 109.8%
- CN1CCC(N2CCN(c3ccc4c(=O)nc(CCc5cccc(F)c5F)n(CC(=O)N(C)Cc5ccc(-c6ccc(C(F)(F)F)cc6)cc5)c4n3)CC2)CC1 [TCMDC-136512] — higher, 105.9%
- Cc1cc(NC(=O)Nc2cccc(C#N)c2)c2ccccc2n1 [TCMDC-138953] — lower, 4.681%
- Nc1cccc(CNCc2ccc(-c3ccc(-c4nc5ccccc5[nH]4)s3)cc2)c1 [TCMDC-132927] — lower, -10.94%
- CSc1nc2nc(C)c(Cc3cccc(C(F)(F)F)c3)c(C)n2n1 [TCMDC-123763] — lower, -63.49%
- CN(C)CCC(O)(c1ccc(Br)cc1)c1cccnc1 (stereo not shown) [TCMDC-131412] — lower, -6.865%
- CC(CO)(CO)NCc1cc2ccc3ccsc3c2c2ccccc12 [TCMDC-137753] — lower, 1.403%
- CC(CO)(CO)NCc1cc2c3ccccc3c(CNC(C)(CO)CO)cc2c2ccccc12 [TCMDC-137752] — higher, 88.47%
- Cn1c2ccccc2c2c3ccccc3c(CNC(CO)(CO)CO)cc21 [TCMDC-137747] — lower, 1.595%
- COc1ccccc1C1CC(c2ccc(C)cc2)=NN1C(=O)c1ccccc1 (stereo not shown) [TCMDC-123887] — lower, 21.23%
- COc1cc(Cc2cnc(N)nc2N)c2ccsc2c1OC [TCMDC-137762] — lower, -4.679%
- CCN(CC)CCNc1cc(C)nc(/N=C(\N)Nc2ccc(Cl)cc2)n1 [TCMDC-137477] — higher, 81.2%
- Cc1cc(NCCc2ccccc2)nc(/N=C(\N)Nc2ccccc2Cl)n1 [TCMDC-138370] — higher, 92.38%
- CCOC(=O)N1CCN(C(=O)Nc2ccc(Cl)cc2)CC1 [TCMDC-125820] — lower, -28.23%
- CCOc1cc(C)ccc1N1CCN(CCCCNC(=O)c2ccc(NC(=O)c3ccc(Cl)cc3)cc2)CC1 [TCMDC-138523] — lower, 2.314%
- CCNc1cc(C)nc(Nc2ccc(NC(=O)c3c(F)cccc3Cl)cc2)n1 [TCMDC-124984] — lower, 3.1%
- CCOC(=O)c1cccc(N/C(N)=N/c2nc(C)cc(NCCc3ccccc3)n2)c1 [TCMDC-138372] — higher, 76.13%
- Cc1cc(N2CC=CCC2)nc(/N=C(\N)Nc2ccc(Cl)cc2)n1 [TCMDC-131240] — higher, 30.94%
- CCOC(=O)N1CCN(CCCCCNc2cc(C)nc(/N=C(\N)Nc3ccc(Cl)cc3)n2)CC1 [TCMDC-138013] — higher, 60.55%
- CCOC(=O)c1cccc(NC(=O)Nc2cc(C)nc3ccccc23)c1 [TCMDC-138957] — lower, -2.163%
- COc1ccc2nccc(NC(=O)C3(O)CCC(NCc4ncc5c(c4Cl)OCCO5)CC3)c2n1 (stereo not shown) [TCMDC-141562] — lower, 2.096%
- O=C(O)C(F)(F)F.O=C(O)CCc1ccc(-c2c[nH]c3ncc(-c4ccc5ncccc5c4)cc23)cc1 [TCMDC-136336] — lower, 14.57%
- COc1ccc2nccc([C@@H](O)CN3CCC(NCc4cn5cc(F)ccc5n4)CC3)c2c1 [TCMDC-140778] — higher, 43.65%
- Cn1c(NC(=O)C2CCC(CNC(=O)c3ccc(O)c(-c4ccc(Cl)c(Cl)c4)c3)CC2)nc2ccccc21 (stereo not shown) [TCMDC-140897] — lower, 13.96%
- O=C(NCc1cccnc1)C(c1cc2ccccc2o1)N1CCN(C(c2ccccc2)c2ccccc2)CC1 (stereo not shown) [TCMDC-141023] — lower, 15.45%
- O=C(NC1CCC(CN2CCC(c3c[nH]c4ccccc34)CC2)CC1)c1cc(-c2ccc(F)cc2F)ccc1O (stereo not shown) [TCMDC-139894] — lower, -31.8%
- Cc1cc(N2CCCC2)nc(/N=C(\N)Nc2cccc(C(F)(F)F)c2)n1 [TCMDC-138509] — lower, 20.83%
- Cc1cc(NCCCOc2ccc(Cl)cc2)nc(NCc2ccccc2)n1 [TCMDC-137548] — lower, -22.71%
- CCCCCCNc1cc(C)nc(/N=C(\N)Nc2cccc(C(F)(F)F)c2)n1 [TCMDC-138510] — higher, 79.07%
- Cc1cc(NCCc2cccc(F)c2)nc(/N=C(\N)Nc2cccc(C(F)(F)F)c2)n1 [TCMDC-138508] — higher, 57.1%
- Cc1cc(NCCc2ccccc2)nc(/N=C(\N)Nc2ccc(Cl)cc2)n1 [TCMDC-131843] — higher, 52.3%
- Cc1cc(NCCc2ccccc2)nc(/N=C(\N)Nc2cccc(F)c2)n1 [TCMDC-138373] — higher, 55.97%
- NC(N)=NN=CC(=O)Nc1cccc(C(F)(F)F)c1 [TCMDC-137563] — lower, 10.63%
- Cc1cc(NCCc2ccccc2)nc(NC(=NCC(=O)OC(C)(C)C)Nc2ccc(C(F)(F)F)cc2)n1 [TCMDC-138520] — lower, -13.38%
- N#Cc1ccc(/C=C/C(=O)NCCCCCN2CCCN(C(=O)Nc3ccc(Cl)c(C(F)(F)F)c3)CC2)cc1 [TCMDC-136110] — higher, 28.79%
- Cc1[nH]c(CNCCCNc2cc(=O)c3ccccc3[nH]2)c(Br)c1Br [TCMDC-139780] — lower, -12%
- COc1ccc(-c2cc(C(=O)Nc3ccc4nc(-c5ccccc5)[nH]c4c3)[nH]n2)cc1 [TCMDC-134399] — lower, -1.351%
- Fc1cccc(COc2ccc(Nc3ncnc4sc(C#CCNC5CCC5)cc34)cc2Cl)c1 [TCMDC-138785] — lower, 4.873%
- Cc1cc(NCCc2ccccc2)nc(/N=C(\N)Nc2cccc(Cl)c2)n1 [TCMDC-138364] — higher, 54.32%
- Cc1cc(NCCc2ccccc2)nc(/N=C(\N)Nc2cccc([N+](=O)[O-])c2)n1 [TCMDC-138371] — lower, 3.581%
- CC(C)CCN(Cc1cncn1Cc1cccc(C(F)(F)F)c1)C(=O)c1ccccc1C#N [TCMDC-132457] — lower, 14.87%
- O=C(O)C(F)(F)F.O=C1CCCN1CCCNCc1ccc(-c2ccc(-c3nc4cc(C(F)(F)F)ccc4[nH]3)cc2)cc1 [TCMDC-132760] — higher, 37.39%
- Cn1ncc2c3c(CCN4CCC(NCc5ccc6c(c5)NC(=O)CO6)CC4)c(Cl)cnc3ccc21 [TCMDC-136023] — higher, 91.21%
- COc1cc(F)c2ncc(Cl)c(CCN3CCC(NCc4ccc5c(c4)NC(=O)CO5)CC3)c2c1 [TCMDC-135623] — higher, 24.82%
- CC(=O)c1ccc(N2C(=O)C3C(Cc4ccc(OC(C)(C)C)cc4)NC4(C(=O)N(Cc5ccc(C(C)(C)C)cc5)c5ccccc54)C3C2=O)cc1 (stereo not shown) [TCMDC-139773] — lower, 1.15%
- C=CCc1cc(Cc2cnc(N)nc2N)c2ccc(C)nc2c1O [TCMDC-137628] — lower, -3.473%
- Cc1cccc(CNc2nccc3[nH]c4ccccc4c23)c1 [TCMDC-136334] — lower, -2.626%
- CN(C)c1cccc2c1nc(-c1ccco1)n2CCNCc1ccccc1 [TCMDC-133484] — higher, 72.16%
- CN(CCc1ccccn1)c1cccc2c1nc(-c1cccnc1)n2CCNCc1ccccc1 [TCMDC-133439] — lower, -10.58%
- CN(C)CCNc1cc(-c2cccnc2)nc(-c2ccncc2)n1 [TCMDC-125595] — lower, -4.49%
- CN(C)CCCN(C)c1cccc2c1nc(-c1cccnc1)n2CCNCc1ccccc1 [TCMDC-133440] — higher, 88.37%
- Cc1nc2nc(N)nc(N)c2c(C)c1Cc1cccc(C#N)c1 [TCMDC-137646] — lower, -13.13%
- Cc1nc(N)nc(N)c1CCCOc1ccc(Br)cc1 [TCMDC-138068] — lower, -19.95%
- CC(=O)c1cccc(NC(=O)N2CCCN(CCCCCNC(=O)/C=C/c3ccc(Cl)c(Cl)c3)CC2)c1 [TCMDC-135752] — lower, -19.76%
- COc1ccc(-c2nc(NC(=O)Cc3coc4cc(OC)ccc34)sc2C)cc1 [TCMDC-124497] — higher, 27.62%
- CCN(CC)CCN(Cc1ccc(-c2ccc(C(F)(F)F)cc2)cc1)C(=O)Cn1c(CCc2cccc(F)c2F)nc(=O)c2cc(F)c(F)cc21 [TCMDC-141089] — higher, 67.52%
- CCN(CC)CCN(Cc1ccc(-c2ccc(C(F)(F)F)cc2)cc1)C(=O)Cn1c(CCc2cccc(F)c2F)nc(=O)c2ccc(F)cc21 [TCMDC-141095] — higher, 68.69%
- CCN(CC)CCN(Cc1ccc(-c2ccc(C(F)(F)F)cc2)cc1)C(=O)Cn1c(CCc2cccc(F)c2F)nc(=O)c2ccc(C(F)(F)F)cc21 [TCMDC-141071] — higher, 34.24%
- CCN(CC)CCN(Cc1ccc(-c2ccc(C(F)(F)F)cc2)cc1)C(=O)Cn1c(SCc2ccc(F)cc2)cc(=O)c2ccccc21 [TCMDC-140791] — higher, 99.53%
- CCN(CC)CCN(Cc1ccc(-c2ccc(C(F)(F)F)cc2)cc1)C(=O)Cn1c(CCc2cccc(F)c2F)nc(=O)c2cc(F)ccc21 [TCMDC-141096] — higher, 73.36%
